Bioassay records (PubChem)
KB-V1 MDR tox – kills drug-selected multidrug resistant KB-V1 cells. KB-V1 MDR cells viability, CellTiter-Glo, 72 h. Potency, µM (titrated, usually from 46.1 µM), usual class: cytotoxic. actives 3.4% (n = 400,000); note: % is set by controls: 0 for no effect and ±100 for the full control effect; nearly all actives have a fitted effect of over 60% in size
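KB-V1, DMEM (no phenol red) + 10% FBS; cpd pin-transferred, titration series; 72 h, 37 degrees C; CellTiter-Glo, luminescence. Data normalized, curve-fit.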
RORg inh – inhibitors of mouse ROR gamma transcriptional activity; Drosophila S2 Gal4-RORgamma UAS-luciferase reporter, 20 h; Potency, µM (doses to about 53.6 µM), for inactives: at the top dose activity change, negative = inhibition, most hits filed as inhibitors; actives 5.4% (n = 310,000); AID 2551; note: % is set by controls: 0 for no effect and ±100 for the full control effect; nearly all actives have a fitted effect of over 60% in size
Target sequence (P51450 whole entry, looked up, the tested form may be a part): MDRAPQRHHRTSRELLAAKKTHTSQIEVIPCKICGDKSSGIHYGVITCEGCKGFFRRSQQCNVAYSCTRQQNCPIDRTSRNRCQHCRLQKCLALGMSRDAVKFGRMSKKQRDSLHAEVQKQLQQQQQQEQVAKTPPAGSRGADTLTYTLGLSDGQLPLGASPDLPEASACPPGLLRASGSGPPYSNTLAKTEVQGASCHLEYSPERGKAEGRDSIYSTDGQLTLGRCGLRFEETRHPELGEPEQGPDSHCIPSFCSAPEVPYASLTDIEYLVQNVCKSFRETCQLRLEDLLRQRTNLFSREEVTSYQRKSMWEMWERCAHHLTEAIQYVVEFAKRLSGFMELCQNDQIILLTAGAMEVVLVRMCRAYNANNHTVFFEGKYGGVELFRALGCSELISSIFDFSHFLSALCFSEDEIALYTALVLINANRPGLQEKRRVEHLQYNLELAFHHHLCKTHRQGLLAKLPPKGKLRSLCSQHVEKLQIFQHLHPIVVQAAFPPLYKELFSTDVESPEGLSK
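Drosophila S2 cells stably expressing Gal4-DBD/mouse RORγ fusion under metallothionein promoter plus UAS-luciferase; compound 1 h, then 700 uM CuSO4 induction for 20 h at ambient temperature; inhibition read as reduced luminescence.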
SW480 rerep – DNA re-replication induction in SW480 cells; SW480 DNA re-replication, Hoechst DNA content imaging, 48 h; Potency, µM (series often up to 46.1 µM), without a hit: at the highest dose re-replication activation, actives largely listed as activators; actives 1.8% (n = 340,000); note: % of control where 0% means no effect; nearly all actives have a fitted effect of over 55% in size
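Image-based DNA-content assay: after two days of treatment, nuclei were labelled with the DNA dye Hoechst and imaged, and hits were compounds raising the count of nuclei showing high fluorescence intensity.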
KB-3-1 cytotox – KB-3-1 parental cell cytotoxicity | Potency, µM (titrated, usually from 46.1 µM), most hits filed as cytotoxic | actives 1.4% (n = 400,000) | KB-3-1 viability, CellTiter-Glo ATP luminescence, 72 h; note: % is set by controls: 0 for no effect and ±100 for the full control effect; nearly all actives have a fitted effect of over 60% in size
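Here the drug-naive KB-3-1 line serves as comparator for MDR sub-line selectivity; cells received compound titrations, 72 h at 37 °C, then CellTiter-Glo readout.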
MCF10A rereplic – inducers of DNA re-replication in MCF 10A breast cells. actives 2.9% (n = 350,000). Potency, µM (series often up to 46.1 µM), for the others: at the top dose activity, positive = re-replication, most hits filed as activators. MCF 10A DNA re-replication, Hoechst nuclear intensity, 48 h; note: % of control where 0% means no effect; nearly all actives have a fitted effect of over 50% in size
Gal4-VP16 FLuc – Gal4-VP16 reporter inhibition counter-screen | Drosophila S2 Gal4-VP16 UAS-luciferase, luminescence, 20 h | Potency, µM (titrated, usually from 53.6 µM), inactives show top-dose activity, negative = inhibition, most hits filed as inhibitors | actives 3.5% (n = 310,000) | AID 2546;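 note: Gal4-VP16 expression switched on by copper sulfate through the metallothionein promoter; % is set by controls: 0 for no effect and ±100 for the full control effect; nearly all actives have a fitted effect of over 50% in size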
The depositor's hits bear a star; i = inactive; u = inconclusive; x = not tested or not shown; [ ] = another dose, or the depositor's remark. Shown are actives, neighbours in structure and some others; about 10% of the full set was active somewhere. Calls come from the whole dose curve; as a rule, active = well fitted curve in the direction sought with a large enough effect; inconclusive = small, poorly fitted or top-dose-only effect, or another doubt; inactive = no such curve, though single readings can be large; an effect the other way counts as inactive or inconclusive. Potency is the fitted concentration of half-maximal effect.

SMILES	KB-V1 MDR tox	RORg inh	SW480 rerep	KB-3-1 cytotox	MCF10A rereplic	Gal4-VP16 FLuc
CC(C)CNC(=S)Nc1ccccc1F	i	6.31µM*	-3.8%	i	u	4.47µM*
CC(C)Oc1ccc(C(=O)Nc2ccc3oc(-c4ccncc4)nc3c2)cc1	i	x	x	u	x	x
COc1ccc(C2=CC(=O)N(Nc3ccccc3)C2=O)cc1	i	u	4.11µM*	i	u	11.2µM*
CC(/C=C/c1ccccc1)=N\NC(=O)c1ccncc1	i	7.08µM*	-5.6%	i	-2.7%	11.2µM*
O=c1c(-c2ccc(F)c(F)c2)nc2cncnc2n1C1CC1	x	-25.5%	x	x	x	-2.0%
COc1ccccc1CN1C[C@@H]2C[C@@H](c3ccc(C)c(C)c3)N3CCC[C@@]23C1=O	i	20.5%	4.11µM*	i	-8.3%	-7.4%
CCN(CC)S(=O)(=O)c1cc(C(=O)OCC(=O)Nc2ccc(-c3nc4ccc(C)cc4s3)cc2)ccc1F	u	12.6µM*	2.9%	i	3.1%	8.91µM*
COc1ccc(CN(CCC(c2ccc(F)cc2)C2CCOC(C)(C)C2)C(=O)c2ccco2)cc1 (centres undefined)	u	25.0%	4.6%	u	23.1µM*	-4.6%
Cc1ccc(C(=O)Cc2ccccc2)cc1	i	x	-4.7%	i	3.9%	x
COc1ccc(OC)c(CNC(=O)c2nn(-c3ccc(OC)c(Cl)c3)c(=O)c3c2c2ccccc2n3C)c1	i	x	x	i	x	x
COc1ccc(CC(=O)NCCc2csc(-c3ccc(Cl)cc3)n2)cc1	0.92µM*	x	x	i	x	x
CC(C)c1ccccc1NC(=S)NCc1ccccc1F	u	u	-7.0%	i	0.0%	u
CC(C)C(=O)Nc1nnc(CSCc2ccccc2F)s1	18.4µM*	21.7%	-3.3%	i	2.3%	-0.5%
CCN=C1S/C(=C\c2ccc(Sc3ccc(Cl)cc3)o2)C(=O)N1CC	i	7.9%	u	u	u	3.1%
CCOc1ccc(CNC(=O)c2ccc(NC(=O)N3CCSc4ncccc43)cc2)cc1OC	u	x	x	i	x	x
O=C(NCc1ccccc1)c1cccc(COc2cc(Cl)ccc2Cl)c1	20.6µM*	u	u	i	27.4%	u
CCOC(=O)c1ccc(NC(=O)c2nc[nH]c2C(=O)NCCCCNC(=O)c2[nH]cnc2C(=O)Nc2ccc(C(=O)OCC)cc2)cc1	i	x	-9.9%	i	5.5%	x
Cc1ccc(NC(=O)C2CCCN(S(=O)(=O)c3ccc4c(c3)CCCC(=O)N4)C2)cc1N(C)C (centres undefined)	i	x	x	u	x	x
COc1ccc(C(=O)NC(=S)Nc2cccnc2)cc1[N+](=O)[O-]	i	u	-0.2%	i	1.8%	-10.8%
COc1ccccc1/C=N/NC(=O)COCC(=O)N/N=C/c1ccccc1OC	i	-3.2%	-2.0%	i	1.8%	-4.6%
CCc1nn(CC(=O)Nc2cccc(C(C)=O)c2)c(=O)c2cc3sccc3n12	i	x	x	i	x	x
CC(C)Oc1cccc(C(=O)NC2=NCCS2)c1	i	u	-9.6%	i	-2.1%	-7.8%[10 µM]
Oc1ccc(Cl)c(CN2CCN(c3ncc(Cc4ccccc4)cn3)CC2)c1	16.4µM*	x	x	u	x	x
COCCCn1c(=N)c(C(=O)NC2CCCCC2)cc2c(=O)n3cc(C)ccc3nc21	i	x	x	i	x	x
CC1NS(=O)(=O)c2cc([N+](=O)[O-])ccc21 (centres undefined)	i	x	x	i	x	x
SMILES	KB-V1 MDR tox	RORg inh	SW480 rerep	KB-3-1 cytotox	MCF10A rereplic	Gal4-VP16 FLuc
O=C(N/N=C/c1cccnc1)c1cc(-c2ccc(Br)cc2)nc2ccccc12	i	-18.5%	20.6µM*	u	u	-23.5%
CCn1cc(C2=NC(CC(C)C)CO2)c2ccccc21 (centres undefined)	i	3.98µM*	u	i	u	u
COc1ccccc1NC(=S)NC1CCCC1	i	x	3.2%	i	3.3%	x
CCCCNc1nc2ccccc2n1CC(=O)N1CCc2ccccc2C1	10.3µM*	-17.6%	0.3%	i	-2.1%	1.2%
CCN(CC)c1ccc(NC(=S)NC(=O)C2CCC2)cc1	i	1.78µM*	0.9%	i	7.8%	6.31µM*
COCCn1c(C)cc(C(=O)Cn2nc(C(=O)O)c3ccccc3c2=O)c1C	i	5.62µM*	-19.1%	i	-12.4%	u
CCCCNc1c(-c2ccc(Sc3ccc(OC)cc3)cc2)nc2cc(C)ccn12	i	x	u	u	23.1µM*	x
Cc1ccc(C(=O)CCNc2ccc(Br)cc2)o1	i	19.2%	0.4%[9.22 µM]	i	u	21.3%
N=c1c(S(=O)(=O)c2ccc(Cl)cc2)cc2c(=O)n3ccccc3nc2n1Cc1ccco1	i	-10.4%	5.17µM*	u	u	-28.5%
Cc1ccc2nsnc2c1NC(=O)CCl	i	u	u	i	13.3%	u
COc1cccc(Nc2ncc3nc(-c4cn(C)c5ccccc45)c(=O)n(C[C@H]4CCCO4)c3n2)c1	x	-3.3%	x	x	x	-3.6%
COc1ccccc1C1(CCNS(=O)(=O)c2ccc(C)cc2)CCOC(C(C)C)C1 (centres undefined)	3.66µM*	-1.1%	u	u	u	-12.3%
S=c1[nH]nc(C2CCCCC2)n1/N=C/C=C/c1ccccc1	u	0.891µM*	-0.8%	i	u	6.31µM*
COc1ccc(NC(=S)NCCCn2ccnc2)cc1	i	x	3.7%	i	-1.3%	x
COc1ccc(C(=O)NNC(=S)NC(=O)c2cc(-c3ccccc3)nc3ccccc23)cc1	i	10µM*	u	u	4.3%	u
Cc1cccc([C@@H]2CN(C)CCc3c2cc(O)c(O)c3Cl)c1	x	-27.6%	x	x	x	-11.2%
CC(C)c1ccc(C2=CC(c3ccc(C(C)C)cc3)n3nnnc3N2)cc1 (centres undefined)	i	x	x	i	x	x
CCOC(=O)c1c(NC(=O)COC)sc(C)c1C	i	3.7%	0.5%	i	23.6%	1.0%
